# PubChem BioAssay AID1479146 (National Center for Advancing Translational Sciences (NCATS), 2020)
# Results filed as inconclusive are left out. Where a call stands in place of a potency, no number is given. A number with no mark means an inactive call. Calls of active or inactive are those of the source. The call rests on the fitted dose curve.
# Assay: Confirmatory qHTS for Huh7 cytotoxicity: counterscreen for inhibitors of MERS-S pseudo-typed particle cell entry
Compound,Potency,"activity change, negative = cytotoxicity"
C=CC(=O)Nc1cc(Nc2nccc(-c3cn(C)c4ccccc34)n2)c(OC)cc1N(C)CCN(C)C,10.8 µM (active),
Cc1c(N)nc(C(CC(N)=O)NCC(N)C(N)=O)nc1C(=O)NC(C(=O)NC(C)C(O)C(C)C(=O)NC(C(=O)NCCc1nc(-c2nc(C(=O)NCCCN[C@@H](C)c3ccccc3)cs2)cs1)C(C)O)C(O[C@@H]1O[C@@H](CO)[C@@H](O)[C@H](O)[C@@H]1O[C@H]1O[C@H](CO)[C@@H](O)[C@H](OC(N)=O)[C@@H]1O)c1cnc[nH]1 (some centres not stated),inactive,
CCCCc1oc2ccccc2c1C(=O)c1cc(I)c(OCCN(CC)CC)c(I)c1,inactive,
c1ccc2c(c1)Sc1ccccc1N2CC1CN2CCC1CC2 (configuration not stated),30.4 µM (active),
CCCCCCOC(=O)NC(=N)c1ccc(NCc2nc3cc(C(=O)N(CCC(=O)OCC)c4ccccn4)ccc3n2C)cc1,inactive,
C[n+]1c2cc(N)ccc2cc2ccc(N)cc21 (tested in a mixture with another compound),3.83 µM (active),
N/C(=N\N=C\c1ccc(Cl)cc1)N/N=C/c1ccc(Cl)cc1,inactive,
O=C1c2c(O)ccc(O)c2C(=O)c2c(NCCNCCO)ccc(NCCNCCO)c21,17.1 µM (active),
CCCCN=C(N)N=C(N)N,inactive,
CC[C@@H]([C@H](C)O)n1ncn(-c2ccc(N3CCN(c4ccc(OC[C@@H]5CO[C@@](Cn6cncn6)(c6ccc(F)cc6F)C5)cc4)CC3)cc2)c1=O,inactive,
C=CC1(C)CC(=O)C2(O)C(C)(O1)C(OC(C)=O)C(OC(=O)CCN(C)C)C1C(C)(C)CCC(O)C12C (configuration not stated),inactive,
CN1CCC(=C2c3ccccc3C=Cc3ccccc32)CC1,inactive,
O=c1c(C2CC(c3ccc(-c4ccc(Br)cc4)cc3)Cc3ccccc32)c(O)sc2ccccc12 (configuration not stated),inactive,
N=C(N)c1ccc(OCCCCCOc2ccc(C(=N)N)cc2)cc1,inactive,
Cc1cc(-n2c(=O)[nH]c(=O)n(C)c2=O)ccc1Oc1ccc(S(=O)(=O)C(F)(F)F)cc1,inactive,
CN(C/C=C/c1ccccc1)Cc1cccc2ccccc12,inactive,
Cc1cc(C(C#N)c2ccc(Cl)cc2)c(Cl)cc1NC(=O)c1cc(I)cc(I)c1O (configuration not stated),inactive,
CCCCCCNC(=O)n1cc(F)c(=O)[nH]c1=O,inactive,
CN1CCC(=C2c3ccccc3CCc3sccc32)CC1,inactive,
CC(C)C[C@H](NC(=O)[C@H](CCc1ccccc1)NC(=O)CN1CCOCC1)C(=O)N[C@@H](Cc1ccccc1)C(=O)N[C@@H](CC(C)C)C(=O)[C@@]1(C)CO1,0.192 µM (active),
CC(CN(C)C)CN1c2ccccc2CCc2ccccc21 (configuration not stated),inactive,
CCOc1cc2ncc(C#N)c(Nc3ccc(OCc4ccccn4)c(Cl)c3)c2cc1NC(=O)/C=C/CN(C)C,,-7.24% [at 11.2 µM]
C=C1c2c(Cl)ccc(O)c2C(O)=C2C(=O)[C@@]3(O)C(O)=C(C(N)=O)C(=O)[C@@H](N(C)C)[C@@H]3[C@@H](O)[C@H]12,inactive,
CC(C)OC(=O)OCOP(=O)(CO[C@H](C)Cn1cnc2c(N)ncnc21)OCOC(=O)OC(C)C,inactive,
C/C=C(/C)C(=O)O[C@H]1C(C)=CC23C(=O)C(C=C(CO)[C@@H](O)[C@]12O)[C@H]1[C@@H](C[C@H]3C)C1(C)C (some centres not stated),inactive,
O=c1ccc2ccccc2o1,inactive,
Cc1nnc(C(=O)NC(C)(C)c2nc(C(=O)NCc3ccc(F)cc3)c(O)c(=O)n2C)o1,inactive,
